About 79,000 compounds went through this panel and 15% of them were active in at least one assay; those are over-represented in the sample as a whole. Active and inactive are the calls of the source. Rule as the data show it: active = growth inhibition above about 70%; inactive = the rest.
Columns and labels:
[1] = NCI Yeast Anticancer Drug Screen. Data for the wt1 strain (AID 149);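 also: 0% = growth of vehicle-treated wt1 cultures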; conditions: S. cerevisiae wt1 strain (SPY 50644) growth inhibition, active compounds read high
In short: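 Yeast wt1 strain exposed to compounds; growth inhibition measured relative to vehicle-treated controls.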

[2] = NCI Yeast Anticancer Drug Screen. Data for the rad50EPP+ strain (AID 151);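 also: 0% = growth of vehicle-treated control cultures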; conditions: S. cerevisiae rad50 mutant strain, active compounds read high
In short: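 rad50EPP+ yeast treated with test compounds. Readout: growth vs vehicle control.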

[3] = NCI Yeast Anticancer Drug Screen. Data for the mgt1 strain (AID 153); conditions: S. cerevisiae mgt1 mutant growth inhibition, active compounds read high
In short: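 Growth inhibition relative to vehicle controls was scored for the mgt1 yeast strain after compound exposure.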

[4] = NCI Yeast Anticancer Drug Screen. Data for the rad50 strain (AID 155);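 also: 0% = growth of vehicle-only cultures of the same strain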; conditions: S. cerevisiae rad50 strain growth inhibition, active compounds read high
In short: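 Yeast carrying a defined DNA repair defect were exposed to test compounds, and growth was compared with vehicle-treated controls to give percent inhibition.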

[5] = NCI Yeast Anticancer Drug Screen. Data for the mec2-1 strain (AID 157); conditions: S. cerevisiae mec2-1 strain, active compounds read high
In short: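 Growth inhibition is read against vehicle-treated controls after compound exposure of the mec2-1 yeast strain, which is defective in DNA damage repair or cell cycle control.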

[6] = NCI Yeast Anticancer Drug Screen. Data for the rad14 strain (AID 159);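 also: 0% = growth of vehicle-treated control cultures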; conditions: S. cerevisiae rad14 strain growth inhibition, active compounds read high
In short: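 Yeast cells carrying a defined DNA-repair defect were exposed to compounds, and growth inhibition was calculated relative to vehicle-treated control cultures.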

[7] = NCI Yeast Anticancer Drug Screen. Data for the CLN2oe strain (AID 163);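 also: 0% = growth of vehicle-only control cultures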; conditions: S. cerevisiae CLN2oe strain, active compounds read high
In short: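 Compound-treated yeast; growth vs vehicle ctrl = % inhibition. Genetically altered strain (cell-cycle control).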

[8] = NCI Yeast Anticancer Drug Screen. Data for the cln2 rad14 strain (AID 165);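 also: 0% = growth equal to vehicle treated cultures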; conditions: S. cerevisiae cln2 rad14 strain, active compounds read high
In short: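 Growth inhibition, relative to vehicle-treated controls, is the read-out. The test organism is a yeast strain with defined genetic alterations, cln2 rad14.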

[9] = NCI Yeast Anticancer Drug Screen. Data for the bub3 strain (AID 167); conditions: S. cerevisiae bub3 mutant strain, active compounds read high
In short: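 Compounds were applied to a genetically altered yeast strain carrying a cell-cycle control defect. Growth inhibition was scored against vehicle-treated controls.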

[10] = NCI Yeast Anticancer Drug Screen. Data for the wt2 strain (AID 169);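 also: 0% = growth of vehicle-treated yeast cultures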; conditions: S. cerevisiae wt2 strain growth inhibition, active compounds read high
In short: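 Compound exposure of yeast; growth compared with vehicle controls; inhibition reported.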

[11] = NCI Yeast Anticancer Drug Screen. Data for the mlh1 strain (AID 171);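 also: 0% = growth of vehicle-treated control cultures of the same strain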; conditions: S. cerevisiae mlh1 strain growth inhibition, active compounds read high
In short: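 Compounds are applied to a genetically altered yeast strain, and its growth is compared with that of vehicle-treated cultures to give percent inhibition.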

[12] = NCI Yeast Anticancer Drug Screen. Data for the sgs1 strain (AID 173);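 also: 0% = growth of vehicle-only control cultures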; conditions: S. cerevisiae sgs1 mutant, active compounds read high
In short: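 Compounds applied to genetically altered yeast; growth compared with vehicle-treated cultures to give % inhibition.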

[13] = NCI Yeast Anticancer Drug Screen. Data for the mlh1 rad18 strain (AID 175); conditions: S. cerevisiae mlh1 rad18 strain growth inhibition, active compounds read high
In short: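 Cells of a genetically altered yeast strain, deficient in DNA damage repair, were treated with compound. Their growth was then compared with that of vehicle-treated cultures to give inhibition.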

[14] = NCI Yeast Anticancer Drug Screen. Data for the rad18 strain (AID 177); conditions: S. cerevisiae rad18 mutant growth inhibition, active compounds read high
In short: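 Compounds are applied to a repair-deficient yeast strain, and growth is compared with that of vehicle-treated cultures to give percent inhibition.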

[15] = NCI Yeast Anticancer Drug Screen. Data for the sgs1 mgt1 strain (AID 161);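 also: 0% = growth of cultures given vehicle only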; conditions: S. cerevisiae sgs1 mgt1 strain, active compounds read high
In short: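 Percent growth inhibition was derived by comparing compound-exposed mutant yeast with vehicle-exposed cultures. The strain carries alterations in DNA damage repair.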

[16] = at 5.0 µM (retest, dose inferred, filed as 0.5)
[17] = at 50.0 µM (retest, dose inferred, filed as 5.0)

Measured: growth inhibition

CN(C)CCC(=O)c1c[nH]c2ccccc12
inactive: [1]; at 1.2 µM -18% | [1]; at 3.7 µM -7% | [1]; at 11.0 µM -7% | [1]; at 33.0 µM -19% | [1]; at 100.0 µM 18% | [2]; at 1.2 µM -17% | [2]; at 3.7 µM 24% | [2]; at 11.0 µM 16% | [2]; at 33.0 µM 39% | [2]; at 100.0 µM 54% | [3]; at 1.2 µM -38% | [3]; at 3.7 µM -10% | [3]; at 11.0 µM -39% | [3]; at 33.0 µM -16% | [3]; at 100.0 µM 18% | [4]; at 1.2 µM -21% | [4]; at 3.7 µM -17% | [4]; at 11.0 µM -26% | [4]; at 33.0 µM 5% | [4]; at 100.0 µM 49% | [5]; at 1.2 µM -41% | [5]; at 3.7 µM -35% | [5]; [16] 67% | [5]; at 11.0 µM -24% | [5]; at 33.0 µM -8% | [5]; at 50.0 µM 37.7% | [5]; at 100.0 µM 64% | [6]; at 1.2 µM -23% | [6]; at 3.7 µM -29% | [6]; at 11.0 µM -9% | [6]; at 33.0 µM -2% | [6]; at 100.0 µM 18% | [7]; at 1.2 µM -11% | [7]; at 3.7 µM -14% | [7]; at 11.0 µM -14% | [7]; at 33.0 µM -6% | [7]; at 100.0 µM 8% | [8]; [17] 36% | [8]; at 50.0 µM 31.1% | [9]; at 1.2 µM -23% | [9]; at 3.7 µM -29% | [9]; [16] 22% | [9]; at 11.0 µM -36% | [9]; at 33.0 µM -35% | [9]; [17] 51% | [9]; at 50.0 µM 64.9% | [9]; at 100.0 µM 37% | [10]; at 1.2 µM -19% | [10]; at 3.7 µM -46% | [10]; at 11.0 µM -19% | [10]; at 33.0 µM -14% | [10]; at 100.0 µM 25% | [11]; at 1.2 µM -61% | [11]; at 3.7 µM -74% | [11]; at 11.0 µM -56% | [11]; at 33.0 µM -20% | [11]; at 100.0 µM 37% | [12]; at 1.2 µM -42% | [12]; at 3.7 µM -33% | [12]; at 11.0 µM -34% | [12]; at 33.0 µM 14% | [12]; at 100.0 µM 54% | [13]; [16] 47% | [13]; at 50.0 µM 45.8% | [14]; at 1.2 µM -55% | [14]; at 3.7 µM -62% | [14]; at 11.0 µM -47% | [14]; at 33.0 µM 8% | [14]; at 100.0 µM 57%
active: [4]; [16] 82% | [4]; [17] 98% | [4]; at 50.0 µM 73.5% | [5]; [17] 98% | [8]; [16] 77% | [13]; [17] 97%

CSc1ccc2c(c1)C(N1CCN(C)CC1)Cc1ccccc1S2 (stereo not given)
inactive: [1]; at 1.2 µM -58% | [1]; at 3.7 µM -61% | [1]; at 11.0 µM -57% | [1]; at 33.0 µM -6% | [2]; at 1.2 µM -27% | [2]; at 3.7 µM -45% | [2]; at 11.0 µM -37% | [2]; at 33.0 µM -4% | [3]; at 1.2 µM -33% | [3]; at 3.7 µM -31% | [3]; at 11.0 µM -49% | [4]; at 1.2 µM -34% | [4]; at 3.7 µM -47% | [4]; [16] 28% | [4]; at 11.0 µM -25% | [4]; [17] 67% | [5]; at 1.2 µM -75% | [5]; at 3.7 µM -83% | [5]; [16] 15% | [5]; at 11.0 µM -4% | [6]; at 1.2 µM -55% | [6]; at 3.7 µM -36% | [6]; at 11.0 µM 5% | [7]; at 1.2 µM -17% | [7]; at 3.7 µM 5% | [7]; at 11.0 µM 13% | [7]; at 33.0 µM 52% | [9]; at 1.2 µM -68% | [9]; at 3.7 µM -46% | [9]; at 11.0 µM 14% | [10]; at 1.2 µM -59% | [10]; at 3.7 µM -35% | [10]; at 11.0 µM -46% | [10]; at 33.0 µM 6% | [11]; at 1.2 µM -67% | [11]; at 3.7 µM -68% | [11]; at 11.0 µM -37% | [13]; [16] 35% | [14]; at 1.2 µM -44% | [14]; at 3.7 µM -72% | [14]; at 11.0 µM -44%
active: [1]; at 100.0 µM 99% | [2]; at 100.0 µM 91% | [3]; at 33.0 µM 74% | [3]; at 100.0 µM 99% | [4]; at 33.0 µM 76% | [4]; at 50.0 µM 88.1% | [4]; at 100.0 µM 98% | [5]; at 33.0 µM 83% | [5]; [17] 78% | [5]; at 50.0 µM 78.6% | [5]; at 100.0 µM 99% | [6]; at 33.0 µM 98% | [6]; at 100.0 µM 99% | [15]; [16] 98% | [15]; [17] 86% | [15]; at 50.0 µM 84.2% | [7]; at 100.0 µM 99% | [9]; [16] 98% | [9]; at 33.0 µM 91% | [9]; [17] 86% | [9]; at 50.0 µM 81.7% | [9]; at 100.0 µM 98% | [10]; at 100.0 µM 99% | [11]; at 33.0 µM 88% | [11]; at 100.0 µM 98% | [13]; [17] 89% | [13]; at 50.0 µM 92.8% | [14]; at 33.0 µM 75% | [14]; at 100.0 µM 98%
